The values below come from ChEMBL document CHEMBL2218924, “A broad activity screen in support of a chemogenomic map for kinase signalling research and drug discovery” (Biochem J, 2013).

Test [1] deals with Homeodomain-interacting protein kinase 3 (Homo sapiens) (UniProt Q9H422). The conditions noted are these: at 10 µM.
Test [2] deals with T1, Serine/threonine-protein kinase haspin (Homo sapiens) (UniProt Q8TF76).
T1 sequence (whole entry): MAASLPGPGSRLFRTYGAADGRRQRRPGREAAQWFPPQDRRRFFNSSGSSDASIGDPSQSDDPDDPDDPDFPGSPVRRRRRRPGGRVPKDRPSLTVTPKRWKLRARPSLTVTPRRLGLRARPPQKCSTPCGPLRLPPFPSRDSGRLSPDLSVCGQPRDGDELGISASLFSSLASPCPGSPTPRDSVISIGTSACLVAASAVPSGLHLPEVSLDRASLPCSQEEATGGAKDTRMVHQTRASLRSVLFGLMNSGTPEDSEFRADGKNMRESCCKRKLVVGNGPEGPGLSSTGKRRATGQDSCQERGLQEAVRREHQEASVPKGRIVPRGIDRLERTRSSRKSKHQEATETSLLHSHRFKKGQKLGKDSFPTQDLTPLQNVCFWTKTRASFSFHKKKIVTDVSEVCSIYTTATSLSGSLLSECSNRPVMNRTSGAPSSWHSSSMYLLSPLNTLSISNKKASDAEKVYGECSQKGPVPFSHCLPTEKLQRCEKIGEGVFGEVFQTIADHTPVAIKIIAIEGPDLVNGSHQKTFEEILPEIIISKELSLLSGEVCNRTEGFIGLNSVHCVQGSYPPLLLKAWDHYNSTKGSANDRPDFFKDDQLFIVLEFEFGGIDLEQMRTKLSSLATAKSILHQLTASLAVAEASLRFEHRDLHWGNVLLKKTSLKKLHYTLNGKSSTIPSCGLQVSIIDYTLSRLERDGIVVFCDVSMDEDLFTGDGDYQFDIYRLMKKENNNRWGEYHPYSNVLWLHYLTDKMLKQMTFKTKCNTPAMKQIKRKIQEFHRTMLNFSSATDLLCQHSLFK
The conditions noted are these: at 1 µM.

Test [3] concerns the target T1, Serine/threonine-protein kinase haspin (Homo sapiens). The conditions noted are these: at 10 µM.
Test [4] deals with Tyrosine-protein kinase HCK (Homo sapiens) (UniProt P08631). The conditions noted are these: at 1 µM.
Sequence of Tyrosine-protein kinase HCK (Homo sapiens) (P08631 2-526 limits assumed): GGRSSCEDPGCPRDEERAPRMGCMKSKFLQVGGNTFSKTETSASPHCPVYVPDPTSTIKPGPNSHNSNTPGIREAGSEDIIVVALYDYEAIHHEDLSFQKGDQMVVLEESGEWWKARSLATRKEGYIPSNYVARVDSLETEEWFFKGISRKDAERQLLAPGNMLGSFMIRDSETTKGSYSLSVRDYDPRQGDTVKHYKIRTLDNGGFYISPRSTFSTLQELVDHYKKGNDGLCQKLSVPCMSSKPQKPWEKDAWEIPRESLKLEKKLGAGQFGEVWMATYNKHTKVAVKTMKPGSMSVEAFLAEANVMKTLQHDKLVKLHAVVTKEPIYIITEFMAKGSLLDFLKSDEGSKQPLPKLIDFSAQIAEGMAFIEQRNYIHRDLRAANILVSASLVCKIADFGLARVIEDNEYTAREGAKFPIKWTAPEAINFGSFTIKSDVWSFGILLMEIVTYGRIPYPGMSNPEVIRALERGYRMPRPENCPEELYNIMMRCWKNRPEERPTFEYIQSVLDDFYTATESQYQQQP
The target is the same in test [5]. As to conditions: at 10 µM.
Test [6] has the same target. The conditions noted are these: at 1 µM. This is another data set of the same source.
For test [7] the target is unchanged. The conditions noted are these: at 10 µM. This is another data set of the same source.
For test [8], the target named is Insulin-like growth factor 1 receptor (Homo sapiens) (UniProt P08069). As to conditions: at 1 µM.
Sequence of Insulin-like growth factor 1 receptor (Homo sapiens) (P08069 31-736 limits assumed): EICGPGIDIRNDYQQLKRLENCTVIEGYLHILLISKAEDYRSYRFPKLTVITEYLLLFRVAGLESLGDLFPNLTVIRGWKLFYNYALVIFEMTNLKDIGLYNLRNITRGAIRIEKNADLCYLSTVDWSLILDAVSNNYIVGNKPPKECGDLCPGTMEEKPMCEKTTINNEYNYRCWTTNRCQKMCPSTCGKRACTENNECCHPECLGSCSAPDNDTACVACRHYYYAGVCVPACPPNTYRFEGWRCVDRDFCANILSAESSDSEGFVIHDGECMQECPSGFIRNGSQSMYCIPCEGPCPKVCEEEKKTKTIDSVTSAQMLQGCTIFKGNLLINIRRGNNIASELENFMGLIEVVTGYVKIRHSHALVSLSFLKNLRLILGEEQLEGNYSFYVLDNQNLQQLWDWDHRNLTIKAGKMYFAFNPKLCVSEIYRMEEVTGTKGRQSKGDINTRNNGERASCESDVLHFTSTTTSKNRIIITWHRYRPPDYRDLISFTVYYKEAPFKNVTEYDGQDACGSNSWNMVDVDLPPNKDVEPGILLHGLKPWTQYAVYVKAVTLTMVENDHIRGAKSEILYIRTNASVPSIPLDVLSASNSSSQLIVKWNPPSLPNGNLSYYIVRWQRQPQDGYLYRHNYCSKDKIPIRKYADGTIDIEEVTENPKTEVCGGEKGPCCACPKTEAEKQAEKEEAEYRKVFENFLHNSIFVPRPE
Sequence of Insulin-like growth factor 1 receptor (Homo sapiens) (P08069 741-1367 limits assumed): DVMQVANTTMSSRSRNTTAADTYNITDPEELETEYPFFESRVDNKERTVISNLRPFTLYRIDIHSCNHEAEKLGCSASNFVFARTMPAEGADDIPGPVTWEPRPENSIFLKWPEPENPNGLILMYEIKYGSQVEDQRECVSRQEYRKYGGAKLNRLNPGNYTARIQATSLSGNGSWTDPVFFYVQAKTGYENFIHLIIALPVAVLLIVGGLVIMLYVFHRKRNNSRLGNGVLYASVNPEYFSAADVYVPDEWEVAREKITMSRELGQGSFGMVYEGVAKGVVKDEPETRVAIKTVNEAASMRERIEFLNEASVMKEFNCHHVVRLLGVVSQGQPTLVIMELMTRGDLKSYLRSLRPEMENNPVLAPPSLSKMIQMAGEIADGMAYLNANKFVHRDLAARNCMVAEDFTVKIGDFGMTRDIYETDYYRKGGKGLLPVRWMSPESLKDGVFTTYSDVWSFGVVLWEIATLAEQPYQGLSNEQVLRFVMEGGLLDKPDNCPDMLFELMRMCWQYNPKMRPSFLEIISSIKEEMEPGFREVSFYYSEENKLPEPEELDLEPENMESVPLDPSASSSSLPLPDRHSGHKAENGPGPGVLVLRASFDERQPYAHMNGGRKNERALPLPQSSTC
The target is the same in test [9]. The conditions noted are these: at 10 µM.
Test [10] concerns the target T2, Protein kinase C zeta type (Homo sapiens) (UniProt Q05513).
T2 sequence (whole entry): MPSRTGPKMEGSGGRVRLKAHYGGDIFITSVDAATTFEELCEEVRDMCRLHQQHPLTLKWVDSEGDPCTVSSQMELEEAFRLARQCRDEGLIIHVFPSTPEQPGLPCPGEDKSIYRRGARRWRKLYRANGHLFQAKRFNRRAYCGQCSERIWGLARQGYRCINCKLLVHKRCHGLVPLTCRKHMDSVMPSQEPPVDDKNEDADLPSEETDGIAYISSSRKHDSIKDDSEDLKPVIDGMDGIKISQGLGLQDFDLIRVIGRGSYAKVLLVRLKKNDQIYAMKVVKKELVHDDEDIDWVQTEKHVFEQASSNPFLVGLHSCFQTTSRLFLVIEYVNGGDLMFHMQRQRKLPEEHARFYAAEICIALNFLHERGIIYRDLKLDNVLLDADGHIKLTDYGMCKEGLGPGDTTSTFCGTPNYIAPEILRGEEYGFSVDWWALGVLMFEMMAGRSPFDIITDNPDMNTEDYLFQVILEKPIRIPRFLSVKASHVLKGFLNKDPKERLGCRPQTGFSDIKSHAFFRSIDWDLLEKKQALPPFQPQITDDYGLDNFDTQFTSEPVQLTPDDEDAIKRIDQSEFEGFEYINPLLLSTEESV
As to conditions: at 10 µM.

Sequence of Homeodomain-interacting protein kinase 3 (Homo sapiens) (Q9H422 whole entry, looked up): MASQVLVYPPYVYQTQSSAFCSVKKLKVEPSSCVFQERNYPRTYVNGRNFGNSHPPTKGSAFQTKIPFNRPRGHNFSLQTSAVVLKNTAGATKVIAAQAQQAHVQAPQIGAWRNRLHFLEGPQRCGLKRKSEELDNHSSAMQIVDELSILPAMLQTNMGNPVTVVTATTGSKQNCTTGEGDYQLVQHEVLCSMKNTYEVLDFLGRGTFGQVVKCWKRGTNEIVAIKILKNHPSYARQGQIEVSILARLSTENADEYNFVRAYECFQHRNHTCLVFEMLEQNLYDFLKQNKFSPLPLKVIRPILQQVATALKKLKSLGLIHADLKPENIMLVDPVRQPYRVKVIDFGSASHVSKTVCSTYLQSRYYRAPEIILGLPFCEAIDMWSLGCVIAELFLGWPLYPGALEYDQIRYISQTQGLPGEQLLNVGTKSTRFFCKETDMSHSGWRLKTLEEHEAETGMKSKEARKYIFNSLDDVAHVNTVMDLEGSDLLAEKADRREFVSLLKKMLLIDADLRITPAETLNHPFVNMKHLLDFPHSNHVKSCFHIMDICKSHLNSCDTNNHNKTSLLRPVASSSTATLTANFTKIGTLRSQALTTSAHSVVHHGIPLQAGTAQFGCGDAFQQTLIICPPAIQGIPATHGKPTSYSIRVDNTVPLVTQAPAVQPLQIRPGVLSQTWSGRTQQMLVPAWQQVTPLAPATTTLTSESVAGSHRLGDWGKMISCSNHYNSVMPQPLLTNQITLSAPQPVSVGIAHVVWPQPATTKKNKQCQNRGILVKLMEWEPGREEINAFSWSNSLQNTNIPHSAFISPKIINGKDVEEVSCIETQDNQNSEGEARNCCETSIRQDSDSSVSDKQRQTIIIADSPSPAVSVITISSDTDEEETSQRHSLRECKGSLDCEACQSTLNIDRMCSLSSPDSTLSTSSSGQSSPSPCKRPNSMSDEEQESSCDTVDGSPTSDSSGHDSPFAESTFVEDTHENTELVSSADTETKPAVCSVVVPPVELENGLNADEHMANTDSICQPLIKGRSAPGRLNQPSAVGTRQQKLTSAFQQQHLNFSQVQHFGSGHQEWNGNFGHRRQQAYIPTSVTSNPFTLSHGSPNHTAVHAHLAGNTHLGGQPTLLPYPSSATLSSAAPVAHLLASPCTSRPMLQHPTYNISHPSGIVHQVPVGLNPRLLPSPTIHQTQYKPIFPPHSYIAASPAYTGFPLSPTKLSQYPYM

Regarding `CC(C)n1cnc2/c(=N/c3cccc(Cl)c3)nc(NCCO)[nH]c21`, the residual activity (commonly the signal under treatment as a percentage of the control signal) in [1] is 83%; in test [2], 80%; in [3] it was 58%; in test [4], 41%; in test [5], 13%; in test [6], 57%. Also, the residual activity stood at 13% in test [7], 103% in [8], 105% in [9] and 102% in [10].

Regarding `CO[C@H]1C[C@@H]2CC[C@@H](C)[C@@](O)(O2)C(=O)C(=O)N2CCCC[C@H]2C(=O)O[C@H]([C@H](C)C[C@@H]2CC[C@@H](O)[C@H](OC)C2)CC(=O)[C@H](C)/C=C(\C)[C@@H](O)[C@@H](OC)C(=O)[C@H](C)C[C@H](C)/C=C/C=C/C=C/1C`, the residual activity is 110% in test [1]; 86% in test [2]; 106% in test [3]; 73% in test [4]; 81% in [5]; 99% in test [6]. Moreover, the residual activity in test [7] was 87%; in test [8], 123%; in [9], 112%; in [10] it was 112%.

Consider `Oc1c2ccccc2c2c3c(cccc13)N=N2`, for which the residual activity is 19% in test [1]; 10% in [2]; -1% in [3]; 57% in test [4]; 27% in test [5]; 80% in [6]. The residual activity in test [7] was 83%; in [8] it was 91%; in test [9] it was 105%; in test [10], 106%.

`O=C(Nc1cccc(Nc2nccc(Nc3cccc(C(F)(F)F)c3)n2)c1)C1CC1`: the residual activity in [1] came out at 103%; in test [2], 71%; in test [3], 32%; in test [4], 42%; in test [5], 7%; in test [6] it was 78%. The residual activity came out at 78% in test [7], 51% in test [8], 6% in [9] and 116% in test [10].

Regarding `CC(C)n1cnc2c(NCc3ccccc3)nc(NCCCO)nc21`, the residual activity worked out at 106% in [1]; 101% in test [2]; 95% in test [3]; 81% in test [4]; 70% in test [5]; 84% in test [6]. Also, the residual activity came out at 81% in test [7], 78% in [8], 103% in test [9] and 107% in test [10].

On to `CC#CC(=O)Nc1cc2c(Nc3ccc(F)c(Cl)c3)ncnc2cn1`, for which the residual activity in [1] is 95%; in [2], 119%; in test [3], 98%; in test [4], 85%; in [5], 88%; in test [6], 95%. The residual activity in [7] was 88%; in test [8], 147%; in test [9], 86%; in [10] it was 103%.

With `O=C1NC(=O)/C(=C/c2ccc3c(c2)OC(F)(F)O3)S1`, the residual activity in test [1] is 88%; in test [2], 78%; in [3], 67%; in [4], 60%; in [5], 46%; in test [6] it was 115%. Besides, the residual activity in [7] was found to be 94%; in [8] it was 98%; in test [9], 130%; in [10] it was 111%.

For the compound `CCC(=O)Nc1ccc2ncnc(Nc3cccc(Br)c3)c2c1`, the residual activity worked out at 99% in [1]; 109% in test [2]; 62% in test [3]; 82% in test [4]; 45% in [5]; 86% in test [6]. Moreover, the residual activity in test [7] is 66%; in test [8] it was 132%; in [9], 116%; in test [10] it was 119%.

On to `Cc1ccc(NC2=CC(=O)c3sc(C)nc3C2=O)cc1`, for which the residual activity in test [1] stood at 97%; in test [2] it was 105%; in test [3], 116%; in test [4] it was 85%; in test [5], 74%; in [6], 103%. The residual activity in test [7] came to 99%; in [8] it was 75%; in test [9] it was 116%; in test [10], 102%.

Turning to `COc1ccc(CNc2nc(N(CCO)CCO)nc3c2ncn3C(C)C)cc1`, the residual activity in [1] was 98%; in test [2], 104%; in [3] it was 101%; in test [4] it was 62%; in test [5], 56%; in test [6] it was 102%. Further, the residual activity amounted to 91% in test [7], 90% in [8], 129% in [9] and 95% in test [10].

Consider `Oc1ccc(-c2nc(-c3ccc(F)cc3)c(-c3ccncc3)[nH]2)cc1`, for which the residual activity in test [1] was found to be 105%; in test [2] it was 55%; in test [3] it was 10%; in test [4] it was 59%; in [5], 24%; in test [6] it was 98%. In addition, the residual activity in [7] amounted to 45%; in test [8] it was 113%; in [9], 141%; in test [10] it was 92%.

On to `Nc1n[nH]c2nnc(-c3c(-c4ccccc4)nn4ccccc34)cc12`, for which the residual activity came to 93% in test [1]; 128% in [2]; 85% in [3]; 76% in test [4]; 40% in [5]; 87% in test [6]. The residual activity in test [7] worked out at 40%; in test [8], 85%; in test [9], 78%; in [10] it was 93%.

Consider `Cn1cc(/C=C2\C(=O)Nc3ccc(S(N)(=O)=O)cc32)c2ccccc21`, for which the residual activity in test [1] worked out at 32%; in [2], 101%; in test [3], 50%; in test [4], 26%; in test [5], 5%; in [6], 56%. The residual activity was determined as 47% in [7], 118% in test [8], 114% in [9] and 109% in [10].

`CNc1cc2c(Nc3cccc(Br)c3)ncnc2cn1`: the residual activity in [1] stood at 96%; in test [2], 109%; in [3], 53%; in test [4], 68%; in test [5] it was 30%; in test [6] it was 62%. The residual activity in test [7] came to 50%; in test [8], 118%; in test [9] it was 109%; in test [10], 118%.

As for `O=C1NC(=O)c2c1c1c3ccccc3[nH]c1c1[nH]c3cc(Br)ccc3c21`, the residual activity came out at 89% in test [1]; 99% in [2]; 72% in test [3]; 69% in test [4]; 56% in test [5]; 97% in [6]. The residual activity in [7] came to 78%; in [8] it was 87%; in test [9] it was 91%; in test [10], 88%.

Consider `Oc1n[nH]c2nnc(-c3c(-c4ccccc4)nn4ccccc34)cc12`, for which the residual activity in test [1] stood at 97%; in test [2], 114%; in [3] it was 106%; in test [4] it was 75%; in test [5] it was 67%; in test [6], 92%. The residual activity amounted to 80% in test [7], 67% in test [8], 37% in [9] and 104% in test [10].
